Results on 19 molecules are retold here after PubChem BioAssay (Tox21).

The nature of assay [1]: qHTS assay for small molecules that induce genotoxicity in human embryonic kidney cells expressing luciferase-tagged ATAD5 (AID 651632). Also: nearly all actives have a fitted effect of over 15% in size. The essentials: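 ATAD5-luc HEK293T, 2,000 cells/well; cpd or DMSO pin-transferred; 16 hr, 37C/5% CO2; Amplite 30 min RT; luminescence.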
Background: Quantitative high-throughput screening tests each substance at several concentrations.

Assay [2] in a line: qHTS assay for small molecule agonists of the p53 signaling pathway - cell viability (AID 651633; calls by dose curve; also: nearly all actives have a fitted effect of over 30% in size; also: potency is read from the fitted curve at half-maximal effect). The essentials:
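p53RE-bla cells, seeded at 4,000 per well and rested 5 h at 37 C/5% CO2, received compounds in DMSO for 16 h at 37 C. CellTiter-Glo was then added, and luminescence was read after 30 min at room temperature to gauge cytotoxicity.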

Assay [3] in a line: qHTS assay for small molecules that induce genotoxicity in human embryonic kidney cells expressing luciferase-tagged ATAD5 - cell viability (AID 651634; calls by dose curve; also: nearly all actives have a fitted effect of over 25% in size). The essentials: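 Fluorescence from CellTiter-Fluor, reporting protease activity within live cells, served as the viability read-out. HEK293T cells carrying luciferase-tagged ATAD5 had been treated with compound for 15.5 hr at 37C.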

A short description of assay [4]: qHTS assay for small molecule disruptors of the mitochondrial membrane potential - cell viability (AID 720634; calls by dose curve;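 also: human HepG2 liver cancer cells; series mostly up to about 83 µM; nearly all actives have a fitted effect of over 20% in size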). The essentials:
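Cells: HepG2, 2,000/well, attached overnight. Compound 1 hr, 37 C/5% CO2. +m-MPI dye, +CellTiter-Glo 30 min RT. Readout: luminescence (ATP).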

A short description of assay [5]: qHTS assay to test for compound auto fluorescence at 590 nm (red) in HepG2 cells (AID 720674). In outline: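 Rose Bengal sodium served as the red fluorophore standard. HepG2 monolayers (overnight attachment, MEM with 10% FBS) were exposed to test compounds for 1 hr at 37 C and read at Ex 540/Em 590 nm.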
The nature of assay [6]: qHTS assay to test for compound auto fluorescence at 535 nm (green) in HepG2 cells (AID 720675).
A short description of assay [7]: qHTS assay to test for compound auto fluorescence at 460 nm (blue) in HEK293 cells (AID 720678). The essentials:
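Auto fluorescence in the blue band was quantified as triamterene equivalency. HEK293 cells were seeded at 2,000/well, dosed after a 4-5 hr attachment, and kept overnight at 37C before the 405/460 nm reading.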

Assay [8] can be described thus: qHTS assay to test for compound auto fluorescence at 590 nm (red) in HEK293 cells (AID 720679). The essentials:
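Autofluorescence equivalency to Rose Bengal sodium, 540/590nm, in HEK293 cells exposed overnight to 23 nL compound per well.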

A short description of assay [9]: qHTS assay for small molecule disruptors of the mitochondrial membrane potential (AID 720635). Also: potency is read from the fitted curve at half-maximal effect. In outline: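 HepG2 cells (2,000/well) attached overnight at 37C, then took compound for 1 hr at 37C, 5% CO2. Mito-MPS dye was added for 30 min; fluorescence was read at 490/535 nm (monomers) and 540/590 nm (aggregates).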

Inconclusive results are not listed. The source made the active and inactive calls. Unless noted, calls follow the shape of the dose curve; as a rule, active = well fitted curve in the direction sought with a large enough effect in the repeat runs; inconclusive = weak or mixed curves; inactive = no such curve, though single readings can be large; an effect the other way counts as inactive or inconclusive.
% is scaled to controls: 0 for no effect and ±100 for the full control effect.

`O=C(c1ccccc1)c1ccc(O)cc1`: the Potency entry in assay [1], in [2], in assay [3] and in assay [7] was “inactive” each time. Moreover, the molecule was classed as inactive in [4], in assay [5], in [6] and in assay [8].
Regarding `O=C(CCS)OCC(COC(=O)CCS)(COC(=O)CCS)COC(=O)CCS`, the Potency entry in assay [1], in assay [2], in assay [3] and in [7] was “inactive” in each case. Also, the outcome in assay [4], in assay [5], in assay [6] and in assay [8] was inactive.
As to `CCCCC(CC)COS(=O)(=O)O` (stereo not drawn), the Potency entry in assay [1], in assay [2], in assay [3] and in [7] was “inactive” throughout. Also, the result in [4], in assay [5], in [6] and in assay [8] was inactive.
`COC1CCC=CO1` (stereo not drawn): the Potency entry in assay [1], in assay [2], in assay [3], in [9] and in assay [7] was “inactive” each time. Moreover, the molecule was classed as inactive in assay [4], in assay [6] and in assay [8].
In the case of `CC(C)C1CCC(C(=O)N[C@H](Cc2ccccc2)C(=O)O)CC1` (stereo partly drawn), the Potency result in [1], in assay [2], in assay [3] and in assay [7] was “inactive” in each case. Also, the molecule was classed as inactive in [4], in assay [5], in assay [6] and in assay [8].
For the molecule `Cc1ccc(Nc2c(F)cccc2Cl)c(CC(=O)O)c1`, the Potency result in assay [1], in assay [2], in assay [3] and in assay [7] was “inactive” each time. For the same molecule, the outcome in assay [4], in assay [5], in assay [6] and in assay [8] was inactive.
As for `COc1cc(C(C)=O)ccc1OCCCN1CCC(c2noc3cc(F)ccc23)CC1`, the Potency result in assay [1], in assay [2], in [3] and in [7] was “inactive” in each case. Moreover, the call in assay [4], in [5], in assay [6] and in assay [8] was inactive.
With `CC(C(=O)O)c1ccc(C(=O)c2cccs2)cc1` (stereo not drawn), the Potency result in [1], in assay [2] and in assay [3] was “inactive” each time. Also, in [4], the outcome was inactive. Moreover, the fluorescence, relative to Rose Bengal in [5] is 0.487% [at 18.6 µM] (inactive). For the same molecule, the fluorescence, % of fluorescein control in assay [6] is -0.0382% [at 18.6 µM] (inactive). Further, in assay [7], the fluorescence, % of triamterene was -0.243% [at 18.6 µM] (inactive). Further, the fluorescence, % of fluorescent control in [8] is 0.162% [at 18.6 µM] (inactive).
Take `CC(CCc1ccc(O)cc1)NCCc1ccc(O)c(O)c1` (stereo not drawn): the Potency entry in [1], in assay [2], in assay [3] and in [7] was “inactive” throughout. In addition, the molecule was called inactive in assay [4], in [5], in assay [6] and in assay [8].
For `CNC1CCCN(c2c(F)cc3c(=O)c(C(=O)O)cn(C4CC4)c3c2OC)C1` (stereo not drawn), the Potency entry in [1], in assay [3], in assay [9] and in [7] was “inactive” throughout. Besides, the result in assay [4], in assay [5], in assay [6] and in assay [8] was inactive.
As to `CCCCCCCCCCCSCC(=O)O`, the Potency result in [1], in assay [3] and in assay [7] was “inactive” in each case. Besides, the call in assay [4], in assay [5], in assay [6] and in [8] was inactive.
For the molecule `CN1C(CSCC(F)(F)F)Nc2cc(Cl)c(S(N)(=O)=O)cc2S1(=O)=O` (stereo not drawn), the Potency result in assay [1], in assay [3], in [9] and in assay [7] was “inactive” in each case. For the same molecule, the result in assay [4], in assay [5], in assay [6] and in assay [8] was inactive.
On to `COC(=O)C1=C(C)NC(C)=C(C(=O)OC(C)(C)CN(C)CCC(c2ccccc2)c2ccccc2)C1c1cccc([N+](=O)[O-])c1` (stereo not drawn), for which the Potency entry in assay [1] and in assay [7] was “inactive” throughout. Besides, the Potency in assay [9] is 5.96 µM (active). Moreover, the molecule was classed as inactive in [5], in [6] and in assay [8].
As for `Nc1ccc(F)cc1`, the Potency result in assay [2], in assay [3] and in assay [7] was “inactive” each time. Moreover, the molecule was classed as inactive in [4], in assay [6] and in assay [8].
With `CC(C)(C)CCCCCCOC(=O)c1ccccc1C(=O)OCCCCCCC(C)(C)C`, the Potency result in [1], in assay [3] and in [7] was “inactive” each time. Further, the result in [4], in assay [5], in assay [6] and in [8] was inactive.
Consider `CCCCCCCC(=O)Oc1c(Br)cc(C#N)cc1Br`, for which the Potency entry in assay [1], in assay [2] and in assay [7] was “inactive” each time. Further, the Potency in assay [9] was 12.1 µM (active). Moreover, the molecule was called inactive in assay [6] and in [8].
As to `O=C(c1ccccc1)C1CCC1`, the Potency entry in assay [1], in [2], in assay [9] and in assay [7] was “inactive” in each case. The molecule was called inactive in assay [4], in assay [5], in assay [6] and in assay [8].
In the case of `CC1CCC(C(C)CS)CC1S` (stereo not drawn), the Potency entry in assay [1], in assay [9] and in [7] was “inactive” throughout. In assay [2], the Potency was 54.5 µM (active). The call in [5], in assay [6] and in assay [8] was inactive.
Consider `Cc1ccc2c(c1)CCCN2`, for which the Potency entry in [1], in [3], in assay [9] and in assay [7] was “inactive” throughout. The outcome in assay [4], in assay [5], in assay [6] and in assay [8] was inactive.
